# The list is not random: actives were taken first. Their share in the collection is about 2.5%.
# STAT3 binder = STAT3 binders, primary screen, biochemical, small molecule microarray, single point, set 2; His-STAT3 binding, anti-His fluorescence; calls only; hit rate 0.2% among 17,000;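 active = compounds whose four printed spots each show fluorescence over background unusually high for their array block, chance value under 7%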
# Myc binder = binders of human c-Myc, primary screen, biochemical, small molecule microarray, anti-His fluorescence. hit rate 1.5% among 17,000. calls only. His-c-Myc binding;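 active = spot fluorescence over background with P-value below 7% in all four replicate spots, showing protein binding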;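 note: score is binary with 100 for all four spots passing and 0 otherwise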
# NFkB binder = binders of NF-kB p50 subunit, primary screen, biochemical, small molecule microarray, anti-His fluorescence. Nuclear factor NF-kappa-B p105 subunit (Homo sapiens), P19838. anti-His fluorescence binding. calls only. hit rate 1.3% among 17,000;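 active = spot fluorescence over background significantly raised, with a chance value under 7% in all four replicate spots of the compound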;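 note: probe protein is his-tagged human p50 processed subunit at 1 µg/ml; raw spot fluorescence signals with no normalization applied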
# Target sequence (P19838 1-433 limits assumed): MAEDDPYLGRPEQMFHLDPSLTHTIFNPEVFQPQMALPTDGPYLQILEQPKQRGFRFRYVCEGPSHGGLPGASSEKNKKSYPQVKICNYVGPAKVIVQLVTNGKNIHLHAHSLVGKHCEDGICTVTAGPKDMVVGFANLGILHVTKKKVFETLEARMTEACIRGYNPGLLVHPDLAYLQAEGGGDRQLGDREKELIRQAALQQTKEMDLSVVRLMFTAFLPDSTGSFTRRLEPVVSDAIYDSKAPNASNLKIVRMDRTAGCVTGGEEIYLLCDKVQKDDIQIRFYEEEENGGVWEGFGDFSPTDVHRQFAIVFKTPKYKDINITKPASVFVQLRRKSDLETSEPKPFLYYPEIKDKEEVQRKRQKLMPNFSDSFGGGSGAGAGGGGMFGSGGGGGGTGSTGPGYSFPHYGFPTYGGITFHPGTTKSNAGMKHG
# p53 mut binder = binders of human mutant p53, primary screen, biochemical, small molecule microarray, anti-GST fluorescence. hit rate 0.4% among 17,000. mutant tumor protein p53 (GST-tagged), Homo sapiens. AID 624136, 2012. calls only. small molecule microarray binding;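 active = compounds whose four printed spots each glow above background more than chance allows, each with a p-value under 7%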
# Starred values were filed as active, the others as inactive; i = inactive; + = active, no number.
SMILES,STAT3 binder,Myc binder,NFkB binder,p53 mut binder
COc1ccc(Cn2c3ccc(Br)cc3c3nc4ccccc4nc32)cc1OC,i,+,i,i
COC(=O)[C@H]1N=C(c2ccc(OCCCO)cc2)O[C@H]1c1ccccc1N=[N+]=[N-],i,i,i,i
C[C@@H]1CC[C@]2(C(=O)O)CC[C@]3(C(=O)O)C(=CCC4[C@@]5(C)CC[C@H](O[C@@H]6O[C@@H](C)[C@H](O[C@@H]7O[C@H](CO)[C@@H](O)[C@H](O)[C@H]7O)[C@@H](O)[C@H]6O)C(C)(C)C5CC[C@]43C)C2[C@H]1C (some centres not stated),i,i,i,i
C[C@H]1CCCCO[C@H](CN(C)C(=O)CCC(F)(F)F)[C@@H](C)CN([C@@H](C)CO)C(=O)c2cc(NC(=O)c3ccncc3)ccc2O1,i,i,i,i
COC(=O)[C@]1(Cc2ccccc2N=[N+]=[N-])N=C(c2ccc(OCCCO)cc2)O[C@@H]1c1ccccc1N=[N+]=[N-],i,i,i,i
C=CCn1c(SCC(=O)O)nnc1-c1cccc(C)c1,i,+,i,i
Cc1ccc(S(=O)(=O)NC(Cc2c[nH]c3ccccc23)C(=O)O)cc1 (configuration not stated),i,i,i,i
CC1(C)CC[C@]2(C(=O)O)CC[C@]3(C)C(=CCC4[C@@]5(C)CC[C@H](O[C@@H]6OC[C@H](O)[C@H](O)[C@H]6O)[C@@](C)(CO)C5CC[C@]43C)C2C1 (some centres not stated),i,i,+,i
O=C1N(Cc2ccccc2)Cc2ccccc2C[C@@]12N=C(c1ccc(OCCCO)cc1)O[C@H]2c1ccccc1,i,i,+,+
O=C1O[C@@H](c2ccccc2)[C@@H](c2ccccc2)N2[C@@H](c3ccc(OCCO)cc3)[C@]3(C(=O)Nc4ccc(C#CC5=CCCCC5)cc43)[C@@H](C(=O)N3CCCCCCC3)[C@H]12,+,i,i,+
Oc1ccccc1CNc1ccc2c(c1)ncn2C1CCCCC1,i,+,i,i
COc1cccc(CNc2nc3ccccc3n2C)c1OC,i,i,i,i
C[C@H]1CCCCO[C@@H](CN(C)C(=O)C2CCCCC2)[C@@H](C)CN([C@@H](C)CO)C(=O)c2cc(NC(=O)c3ccncc3)ccc2O1,i,i,i,i
COc1ccc(OC)c(NC(=O)c2ccc(C)c(S(=O)(=O)Nc3ccc(C)cc3)c2)c1,i,i,i,i
CC12C=CC(=O)C=C1CCC1C2=CCC2(C)C1CC[C@@H]2C(=O)CN1CCN(c2cc(N3CCCC3)nc(N3CCCC3)n2)CC1 (some centres not stated),i,+,i,i
CC1OC(OC2C(CO)OC(OC(=O)[C@]34CCC(C)(C)CC3C3=CCC5[C@@]6(C)CC[C@H](OC7OC(C)C(OC8OCC(O)(COC9OCC(O)C(OC%10OCC(OC%11OCC(O)(CO)C%11O)C(O)C%10O)C9O)C8O)C(O)C7O)C(C)(C)C6CC[C@@]5(C)[C@]3(C)CC4)C(O)C2O)C(O)C(O)C1O (some centres not stated),i,+,+,i
COC(=O)c1c(NC(=S)Nc2c(C)nn(Cc3c(F)c(F)c(F)c(F)c3F)c2C)sc(C)c1-c1ccccc1,i,i,i,i
COC(=O)C(CC#Cc1ccc2c(c1)[C@]1(C(=O)N2)[C@H](C(=O)N2CCCCCCC2)[C@H]2C(=O)O[C@H](c3ccccc3)[C@H](c3ccccc3)N2[C@@H]1c1ccccc1OCCO)C(=O)OC,i,i,+,i
C[C@@H]1CCCCO[C@@H](CN(C)CC2CCCCC2)[C@H](C)CN([C@H](C)CO)C(=O)c2cc(NS(C)(=O)=O)ccc2O1,i,i,+,i
COc1ccc(NCC(O)Cn2ccc3ccccc32)cc1 (configuration not stated),i,i,i,i
C[C@H](CO)N1C[C@H](C)[C@@H](CN(C)Cc2ccc(C(F)(F)F)cc2)Oc2ccc(NC(=O)Cc3cn(C)c4ccccc34)cc2CC1=O,i,+,+,i
Cn1c(SCC(=O)Nc2cccc(F)c2)nnc1-c1ccc(Cl)cc1,i,i,i,i
C[C@@H]1CCCCO[C@@H](CN(C)Cc2ccc(C(=O)O)cc2)[C@H](C)CN([C@H](C)CO)C(=O)c2cc(NC(=O)Nc3ccc(C(F)(F)F)cc3)ccc2O1,i,i,+,i
C[C@H](CO)N1C[C@H](C)[C@@H](CN(C)C(=O)Nc2ccc3c(c2)OCO3)OCCCC[C@H](C)Oc2ccc(NS(C)(=O)=O)cc2C1=O,i,i,i,i
COCCOC(=O)N1C(=O)[C@@]2(c3cc(C#CCC(C(=O)OC)C(=O)OC)ccc31)[C@H](c1ccc(OCCO)cc1)N1[C@H](c3ccccc3)[C@H](c3ccccc3)OC(=O)[C@H]1[C@@H]2C(=O)N1CCN(c2ncccn2)CC1,i,i,+,i

# High-throughput results (PubChem BioAssay)
